According to PubChem BioAssay (Tox21):
Several values for one entry are separate records, joined by “and”; a condition that tells them apart may be missing. Equal entries are not always repeated. Records with an inconclusive call do not appear. Activity calls are given as the source filed them. Unless noted, calls come from the whole dose curve; as a rule, active = well fitted curve in the direction sought with a large enough effect in the repeat runs; inconclusive = weak or mixed curves; inactive = no such curve, though single readings can be large; an effect the other way counts as inactive or inconclusive.

Experiments:
[1] = qHTS assay for small molecules that induce genotoxicity in human embryonic kidney cells expressing luciferase-tagged ATAD5 (AID 651632); conditions: HEK293T ATAD5-luciferase induction, 16 h; series mostly up to 83.3 µM; note: nearly all actives have a fitted effect of over 15% in size
Summary of the method: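 Reporter cells (HEK293T) express luciferase-tagged ATAD5, a protein that accumulates after DNA damage. Treat 16 hr at 37C/5% CO2, add Amplite, wait 30 min at RT, and read luminescence.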

[2] = qHTS assay for small molecule disruptors of the mitochondrial membrane potential (AID 720635); conditions: HepG2 mitochondrial membrane potential, Mito-MPS dye ratio; series mostly up to 83.2 µM; note: potency is the fitted concentration of half-maximal effect
Summary of the method: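 HepG2 cells exposed to compound 1 hr at 37C, then Mito-MPS dye 30 min. Ratio read of aggregate (540/590 nm) versus monomer (490/535 nm) fluorescence.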

[3] = qHTS assay to test for compound auto fluorescence at 590 nm (red) in HepG2 cells (AID 720674); conditions: HepG2 autofluorescence, red 540/590 nm, 1 h; series mostly up to 91.3 µM
Summary of the method: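 Seeding: 2,000 HepG2 cells/well, MEM/10% FBS, overnight 37 C. Dosing: compound vs DMSO. Incubation: 1 hr, 37 C, 5% CO2. Read: fluorescence 540 ex/590 em, Rose Bengal sodium as red reference.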

[4] = qHTS assay to test for compound auto fluorescence at 535 nm (green) in HepG2 cells (AID 720675); conditions: green autofluorescence 485/535 nm, 1 h; series mostly up to 91.3 µM
[5] = qHTS assay to test for compound auto fluorescence at 460 nm (blue) in HEK293 cells (AID 720678); conditions: blue autofluorescence 405/460 nm; series mostly up to 91.3 µM
Summary of the method: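 Cells were seeded and left to adhere for 4-5 hr at 37C. Compounds were then pin-transferred. After an overnight incubation at 37C under 5% CO2, intrinsic fluorescence at 405/460 nm was measured and referenced to triamterene.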

[6] = qHTS assay to test for compound auto fluorescence at 590 nm (red) in HEK293 cells (AID 720679); conditions: red autofluorescence 540/590 nm; series mostly up to 91.3 µM
Summary of the method: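 Each well held 2,000 HEK293 cells in medium containing 10% dialyzed FBS. Following 4-5 hr attachment at 37C, 23 nL test compound or DMSO was added; plates sat overnight, and red fluorescence (540/590nm) was recorded.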

[7] = qHTS assay for small molecules that induce genotoxicity in human embryonic kidney cells expressing luciferase-tagged ATAD5 - cell viability (AID 651634; calls by dose curve; note: nearly all actives have a fitted effect of over 25% in size); conditions: HEK293T ATAD5-luc cells viability, CellTiter-Fluor, 15.5 h; series mostly up to 83.3 µM
Summary of the method: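 Seeding of 2,000 HEK293T ATAD5-luciferase cells per well preceded pin-tool compound transfer. Plates sat 15.5 hr at 37C under 5% CO2, then fluorescence was read after 30 min with CellTiter-Fluor.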

[8] = qHTS assay for small molecule disruptors of the mitochondrial membrane potential - cell viability (AID 720634; calls by dose curve;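 note: human HepG2 liver cancer cells; nearly all actives have a fitted effect of over 20% in size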); conditions: HepG2 viability, ATP luminescence (CellTiter-Glo), 1 h; series mostly up to 83.2 µM
Summary of the method: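 Measuring cytotoxicity alongside mitochondrial potential, the screen quantified ATP by luminescence in HepG2 cells after 1 hr compound incubation and a 30 min room-temperature CellTiter-Glo step.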

[9] = qHTS assay for small molecule agonists of the p53 signaling pathway - cell viability (AID 651633; calls by dose curve;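 note: p53RE-bla HCT reporter cells with a stable beta-lactamase p53 reporter; nearly all actives have a fitted effect of over 30% in size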); conditions: p53RE-bla HCT-116 viability, ATP luminescence, 16 h; series mostly up to 83.3 µM
Summary of the method: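 p53RE-bla cells were treated with compound for 16 hours at 37 C. Cytotoxicity was then measured as CellTiter-Glo luminescence after 30 min at room temperature.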

Measured: Potency

c1ccc2c(c1)[nH]c1ccccc12
active: [2] 19 µM and 21.7 µM
inactive: [1] | [3] | [4] | [5] | [6]

CC(=O)O[C@]1(C(C)=O)CC[C@H]2[C@@H]3C=C(Cl)C4=CC(=O)CC[C@]4(C)[C@H]3CC[C@@]21C
not listed: [2] | [9]
inactive: all other assays above

C=C[C@H]1CN2CC[C@H]1C[C@@H]2[C@@H](O)c1ccnc2ccc(OC)cc12
not listed: [2] | [9]
inactive: all other assays above

c1ccc2c(c1)ccc1ncccc12
active: [2] 27.3 µM
not listed: [9]
inactive: all other assays above

Cc1ccc(/C(=C\CN2CCCC2)c2ccccn2)cc1
not listed: [1] | [7]
inactive: all other assays above

NCCN
not listed: [1] | [2] | [7]
inactive: all other assays above

CC1(C)O[C@@H]2C[C@H]3[C@@H]4C[C@H](F)C5=CC(=O)C=C[C@]5(C)[C@@]4(F)[C@@H](O)C[C@]3(C)[C@]2(C(=O)CO)O1
not listed: [9]
inactive: all other assays above

CC(C)[C@@H]1CC[C@@H](C)CC1=O
not listed: [1] | [2] | [9]
inactive: all other assays above

C=C[Si](OCCOC)(OCCOC)OCCOC
not listed: [2] | [9]
inactive: all other assays above

NC[C@H](O)c1ccc(O)c(O)c1
not listed: [9]
inactive: all other assays above

COc1cc([C@H]2Oc3cc([C@H]4Oc5cc(O)cc(O)c5C(=O)[C@@H]4O)ccc3O[C@@H]2CO)ccc1O
active: [2] 29.8 µM and 21.6 µM
not listed: [8] | [9]
inactive: all other assays above

Oc1c(Cl)ccc(Cl)c1Cl
inactive: [1] | [3] | [4] | [5] | [6]
active: [2] 4.32 µM and 61.1 µM

NCCOCCO
not listed: [9]
inactive: all other assays above

CCCCCCOCCOCCO
not listed: [1]
inactive: all other assays above

COCCOCCOCCO
inactive: [1] | [3] | [4] | [5] | [6]

CCCCCC1C(=O)CCC1CC(=O)OC (stereo unspecified)
not listed: [9]
inactive: all other assays above

C=C1C[C@H]2[C@@H]3C=C(C)C4=CC(=O)CC[C@]4(C)[C@H]3CC[C@]2(C)[C@@]1(OC(C)=O)C(C)=O
not listed: [9]
inactive: all other assays above

CC/C=C\C/C=C\C/C=C\CCCCCCCC(=O)O
not listed: [1] | [2] | [7]
inactive: all other assays above
